Measurements from article PMC11006913.
Positions count from the first letter of the chain named.

Columns and labels:
Assay in all cases: PBM; 200 nM protein, PBS
Conditions in all cases: dsDNA, one strand shown
SIX6 [1] = biological target: T1, SIX6 (Homo sapiens, UniProt O95475 114-200, L167I)
T1 sequence: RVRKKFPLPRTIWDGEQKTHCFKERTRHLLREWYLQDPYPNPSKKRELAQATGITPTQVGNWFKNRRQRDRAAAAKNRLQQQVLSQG

SIX6 [2] = biological target: T2, SIX6 (Homo sapiens, UniProt O95475 114-200, L143V)
T2 sequence: T1 sequence with L30V, I54L

SIX6 [3] = biological target: T3, SIX6 (Homo sapiens, UniProt O95475 114-200, H141N)
T3 sequence: T1 sequence with H28N, I54L

SIX6 [4] = biological target: T4, SIX6 (Homo sapiens, UniProt O95475 114-200, T165P)
T4 sequence: T1 sequence with T52P, I54L

SIX6 [5] = biological target: T5, SIX6 (Homo sapiens, UniProt O95475 114-200, L167M)
T5 sequence: T1 sequence with I54M

SIX6 [6] = biological target: T6, SIX6 (Homo sapiens, UniProt O95475 114-200, L143M)
T6 sequence: T1 sequence with L30M, I54L

SIX6 [7] = biological target: T7, SIX6 (Homo sapiens, UniProt O95475 114-200, L143I)
T7 sequence: T1 sequence with L30I, I54L

SIX6 [8] = biological target: T8, SIX6 (Homo sapiens, UniProt O95475 114-200, T165G)
T8 sequence: T1 sequence with T52G, I54L

SIX6 [9] = biological target: T9, SIX6 (Homo sapiens, UniProt O95475 114-200, T139Q)
T9 sequence: T1 sequence with T26Q, I54L

SIX6 [10] = biological target: T10, SIX6 (Homo sapiens, UniProt O95475 114-200, T165A)
T10 sequence: T1 sequence with T52A, I54L

SIX6 [11] = biological target: T11, SIX6 (Homo sapiens, UniProt O95475 114-200, L167V)
T11 sequence: T1 sequence with I54V

SIX6 [12] = biological target: T12, SIX6 (Homo sapiens, UniProt O95475 114-200)
T12 sequence: T1 sequence with I54L

SIX6 [13] = biological target: T13, SIX6 (Homo sapiens, UniProt O95475 114-200, T165I)
T13 sequence: T1 sequence with T52I, I54L

Sequence: GGCCGGAA
- binding signal (SIX6 [1]): 9.02 upbm affinity estimate (log intensity, higher = more binding, comparable within an allelic series)
- binding signal (SIX6 [2]): 8.91 upbm affinity estimate (log intensity, higher = more binding, comparable within an allelic series)
- binding signal (SIX6 [3]): 8.94 upbm affinity estimate (log intensity, higher = more binding, comparable within an allelic series)
- binding signal (SIX6 [4]): 9.01 upbm affinity estimate (log intensity, higher = more binding, comparable within an allelic series)
- binding signal (SIX6 [5]): 8.98 upbm affinity estimate (log intensity, higher = more binding, comparable within an allelic series)
- binding signal (SIX6 [6]): 9 upbm affinity estimate (log intensity, higher = more binding, comparable within an allelic series)
- binding signal (SIX6 [7]): 8.95 upbm affinity estimate (log intensity, higher = more binding, comparable within an allelic series)
- binding signal (SIX6 [8]): 8.98 upbm affinity estimate (log intensity, higher = more binding, comparable within an allelic series)
- binding signal (SIX6 [9]): 9.04 upbm affinity estimate (log intensity, higher = more binding, comparable within an allelic series)
- binding signal (SIX6 [10]): 8.94 upbm affinity estimate (log intensity, higher = more binding, comparable within an allelic series)
- binding signal (SIX6 [11]): 9.02 upbm affinity estimate (log intensity, higher = more binding, comparable within an allelic series)
- binding signal (SIX6 [12]): 8.92 upbm affinity estimate (log intensity, higher = more binding, comparable within an allelic series)
- binding signal (SIX6 [13]): 8.95 upbm affinity estimate (log intensity, higher = more binding, comparable within an allelic series)

Sequence: CTGATACC
- binding signal (SIX6 [1]): 11.3 upbm affinity estimate (log intensity, higher = more binding, comparable within an allelic series)
- binding signal (SIX6 [2]): 10.4 upbm affinity estimate (log intensity, higher = more binding, comparable within an allelic series)
- binding signal (SIX6 [3]): 11.3 upbm affinity estimate (log intensity, higher = more binding, comparable within an allelic series)
- binding signal (SIX6 [4]): 9.63 upbm affinity estimate (log intensity, higher = more binding, comparable within an allelic series)
- binding signal (SIX6 [5]): 10.6 upbm affinity estimate (log intensity, higher = more binding, comparable within an allelic series)
- binding signal (SIX6 [6]): 11 upbm affinity estimate (log intensity, higher = more binding, comparable within an allelic series)
- binding signal (SIX6 [7]): 10.4 upbm affinity estimate (log intensity, higher = more binding, comparable within an allelic series)
- binding signal (SIX6 [8]): 11.4 upbm affinity estimate (log intensity, higher = more binding, comparable within an allelic series)
- binding signal (SIX6 [9]): 11.4 upbm affinity estimate (log intensity, higher = more binding, comparable within an allelic series)
- binding signal (SIX6 [10]): 11.4 upbm affinity estimate (log intensity, higher = more binding, comparable within an allelic series)
- binding signal (SIX6 [11]): 11 upbm affinity estimate (log intensity, higher = more binding, comparable within an allelic series)
- binding signal (SIX6 [12]): 11.1 upbm affinity estimate (log intensity, higher = more binding, comparable within an allelic series)
- binding signal (SIX6 [13]): 11.1 upbm affinity estimate (log intensity, higher = more binding, comparable within an allelic series)

Sequence: CGCAACCG
- binding signal (SIX6 [1]): 9.24 upbm affinity estimate (log intensity, higher = more binding, comparable within an allelic series)
- binding signal (SIX6 [2]): 9.05 upbm affinity estimate (log intensity, higher = more binding, comparable within an allelic series)
- binding signal (SIX6 [3]): 9.23 upbm affinity estimate (log intensity, higher = more binding, comparable within an allelic series)
- binding signal (SIX6 [4]): 9.03 upbm affinity estimate (log intensity, higher = more binding, comparable within an allelic series)
- binding signal (SIX6 [5]): 9.16 upbm affinity estimate (log intensity, higher = more binding, comparable within an allelic series)
- binding signal (SIX6 [6]): 9.07 upbm affinity estimate (log intensity, higher = more binding, comparable within an allelic series)
- binding signal (SIX6 [7]): 9.2 upbm affinity estimate (log intensity, higher = more binding, comparable within an allelic series)
- binding signal (SIX6 [8]): 9.18 upbm affinity estimate (log intensity, higher = more binding, comparable within an allelic series)
- binding signal (SIX6 [9]): 9.31 upbm affinity estimate (log intensity, higher = more binding, comparable within an allelic series)
- binding signal (SIX6 [10]): 9.14 upbm affinity estimate (log intensity, higher = more binding, comparable within an allelic series)
- binding signal (SIX6 [11]): 9.12 upbm affinity estimate (log intensity, higher = more binding, comparable within an allelic series)
- binding signal (SIX6 [12]): 9.2 upbm affinity estimate (log intensity, higher = more binding, comparable within an allelic series)
- binding signal (SIX6 [13]): 9.15 upbm affinity estimate (log intensity, higher = more binding, comparable within an allelic series)

Sequence: CGCCCACC
- binding signal (SIX6 [1]): 9.03 upbm affinity estimate (log intensity, higher = more binding, comparable within an allelic series)
- binding signal (SIX6 [2]): 9.02 upbm affinity estimate (log intensity, higher = more binding, comparable within an allelic series)
- binding signal (SIX6 [3]): 9.04 upbm affinity estimate (log intensity, higher = more binding, comparable within an allelic series)
- binding signal (SIX6 [4]): 9.15 upbm affinity estimate (log intensity, higher = more binding, comparable within an allelic series)
- binding signal (SIX6 [5]): 9.04 upbm affinity estimate (log intensity, higher = more binding, comparable within an allelic series)
- binding signal (SIX6 [6]): 9.02 upbm affinity estimate (log intensity, higher = more binding, comparable within an allelic series)
- binding signal (SIX6 [7]): 9.17 upbm affinity estimate (log intensity, higher = more binding, comparable within an allelic series)
- binding signal (SIX6 [8]): 9.11 upbm affinity estimate (log intensity, higher = more binding, comparable within an allelic series)
- binding signal (SIX6 [9]): 9.21 upbm affinity estimate (log intensity, higher = more binding, comparable within an allelic series)
- binding signal (SIX6 [10]): 9.07 upbm affinity estimate (log intensity, higher = more binding, comparable within an allelic series)
- binding signal (SIX6 [11]): 9.06 upbm affinity estimate (log intensity, higher = more binding, comparable within an allelic series)
- binding signal (SIX6 [12]): 9.1 upbm affinity estimate (log intensity, higher = more binding, comparable within an allelic series)
- binding signal (SIX6 [13]): 9.03 upbm affinity estimate (log intensity, higher = more binding, comparable within an allelic series)

Sequence: ATGGCCGC
- binding signal (SIX6 [1]): 8.86 upbm affinity estimate (log intensity, higher = more binding, comparable within an allelic series)
- binding signal (SIX6 [2]): 8.81 upbm affinity estimate (log intensity, higher = more binding, comparable within an allelic series)
- binding signal (SIX6 [3]): 8.75 upbm affinity estimate (log intensity, higher = more binding, comparable within an allelic series)
- binding signal (SIX6 [4]): 8.94 upbm affinity estimate (log intensity, higher = more binding, comparable within an allelic series)
- binding signal (SIX6 [5]): 8.89 upbm affinity estimate (log intensity, higher = more binding, comparable within an allelic series)
- binding signal (SIX6 [6]): 8.74 upbm affinity estimate (log intensity, higher = more binding, comparable within an allelic series)
- binding signal (SIX6 [7]): 8.82 upbm affinity estimate (log intensity, higher = more binding, comparable within an allelic series)
- binding signal (SIX6 [8]): 8.77 upbm affinity estimate (log intensity, higher = more binding, comparable within an allelic series)
- binding signal (SIX6 [9]): 8.7 upbm affinity estimate (log intensity, higher = more binding, comparable within an allelic series)
- binding signal (SIX6 [10]): 8.69 upbm affinity estimate (log intensity, higher = more binding, comparable within an allelic series)
- binding signal (SIX6 [11]): 8.93 upbm affinity estimate (log intensity, higher = more binding, comparable within an allelic series)
- binding signal (SIX6 [12]): 8.75 upbm affinity estimate (log intensity, higher = more binding, comparable within an allelic series)
- binding signal (SIX6 [13]): 8.83 upbm affinity estimate (log intensity, higher = more binding, comparable within an allelic series)

Sequence: GATCGATA
- binding signal (SIX6 [1]): 11 upbm affinity estimate (log intensity, higher = more binding, comparable within an allelic series)
- binding signal (SIX6 [2]): 10.3 upbm affinity estimate (log intensity, higher = more binding, comparable within an allelic series)
- binding signal (SIX6 [3]): 11 upbm affinity estimate (log intensity, higher = more binding, comparable within an allelic series)
- binding signal (SIX6 [4]): 9.87 upbm affinity estimate (log intensity, higher = more binding, comparable within an allelic series)
- binding signal (SIX6 [5]): 10.5 upbm affinity estimate (log intensity, higher = more binding, comparable within an allelic series)
- binding signal (SIX6 [6]): 10.8 upbm affinity estimate (log intensity, higher = more binding, comparable within an allelic series)
- binding signal (SIX6 [7]): 10.4 upbm affinity estimate (log intensity, higher = more binding, comparable within an allelic series)
- binding signal (SIX6 [8]): 11 upbm affinity estimate (log intensity, higher = more binding, comparable within an allelic series)
- binding signal (SIX6 [9]): 11.2 upbm affinity estimate (log intensity, higher = more binding, comparable within an allelic series)
- binding signal (SIX6 [10]): 10.9 upbm affinity estimate (log intensity, higher = more binding, comparable within an allelic series)
- binding signal (SIX6 [11]): 10.8 upbm affinity estimate (log intensity, higher = more binding, comparable within an allelic series)
- binding signal (SIX6 [12]): 10.9 upbm affinity estimate (log intensity, higher = more binding, comparable within an allelic series)
- binding signal (SIX6 [13]): 10.8 upbm affinity estimate (log intensity, higher = more binding, comparable within an allelic series)

Sequence: GCGTATCA
- binding signal (SIX6 [1]): 11.3 upbm affinity estimate (log intensity, higher = more binding, comparable within an allelic series)
- binding signal (SIX6 [2]): 10.2 upbm affinity estimate (log intensity, higher = more binding, comparable within an allelic series)
- binding signal (SIX6 [3]): 11.1 upbm affinity estimate (log intensity, higher = more binding, comparable within an allelic series)
- binding signal (SIX6 [4]): 9.54 upbm affinity estimate (log intensity, higher = more binding, comparable within an allelic series)
- binding signal (SIX6 [5]): 10.5 upbm affinity estimate (log intensity, higher = more binding, comparable within an allelic series)
- binding signal (SIX6 [6]): 11.2 upbm affinity estimate (log intensity, higher = more binding, comparable within an allelic series)
- binding signal (SIX6 [7]): 10.3 upbm affinity estimate (log intensity, higher = more binding, comparable within an allelic series)
- binding signal (SIX6 [8]): 11.3 upbm affinity estimate (log intensity, higher = more binding, comparable within an allelic series)
- binding signal (SIX6 [9]): 11.2 upbm affinity estimate (log intensity, higher = more binding, comparable within an allelic series)
- binding signal (SIX6 [10]): 11.3 upbm affinity estimate (log intensity, higher = more binding, comparable within an allelic series)
- binding signal (SIX6 [11]): 10.9 upbm affinity estimate (log intensity, higher = more binding, comparable within an allelic series)
- binding signal (SIX6 [12]): 11.1 upbm affinity estimate (log intensity, higher = more binding, comparable within an allelic series)
- binding signal (SIX6 [13]): 11.1 upbm affinity estimate (log intensity, higher = more binding, comparable within an allelic series)
